Experimental data: PubChem BioAssay (EPA / NIEHS)
Several values for one entry are separate records, joined by “and”; a condition that tells them apart may be missing. Equal entries are not always repeated. Inconclusive results are not listed. Activity calls are given as the source filed them. The calls were made as follows, unless noted: active = hit-call score of the fitted dose curve at least 0.9, where 1 is the maximum; inconclusive = response in the unintended direction; inactive = score below 0.9.

Legend:
[1] = target: frog Thyroid hormone Receptor alpha (TRa), thra-a (gene 397942) (UniProt P15204); assay: ATG_frTRa_XSP2: Attagene TRANS-FACTORIAL Multi-Species (XSP2) HepG2 Assay for frog Thyroid hormone Receptor alpha (TRa) (AID 2283839)
Procedure, shortened: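 HepG2 transiently transfected with multiplexed GAL4-UAS reporters driven by frog TRa-Gal4 chimeras; 24 h chemical exposure. Reporter mRNA quantified by RT-PCR, FAM labelling, HpaI digestion and capillary electrophoresis; gain of signal versus DMSO.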

[2] = target: human Thyroid hormone Receptor beta (TRb), THRB (gene 7068) (UniProt P10828); assay: ATG_hTRb_XSP2: Attagene TRANS-FACTORIAL Multi-Species (XSP2) HepG2 Assay for human Thyroid hormone Receptor beta (TRb) (AID 2283840);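 also: actives raise reporter mRNA so potency reflects agonist-like gain of signal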
Procedure, shortened: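 HepG2 transiently transfected with a multi-species panel including a human TRb–Gal4 chimera driving Gal4-UAS reporters; medium contained 3 nM 6-alpha-fluorotestosterone and 1.5 nM norgestrel. 24 h dosing; RT-PCR/capillary electrophoresis readout; positive-direction fit vs DMSO.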

[3] = target: human Vascular Endothelial Growth Factor Receptor 1 (VEGFR1), FLT1 (gene 2321) (UniProt P17948); assay: NVS_ENZ_hVEGFR1: NovaScreen (NVS) Enzymatic Assay for human Vascular Endothelial Growth Factor Receptor 1 (VEGFR1) (AID 2283226)
Procedure, shortened: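 Cell-free assay of recombinant human VEGFR1 kinase with substrate, measured 1 h after dosing; fluorescence with electrophoretic mobility-shift separation of substrate and product, referenced to DMSO; primary screen at 25 uM in duplicate, actives then run in concentration series.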

[4] = target: rat Androgen Receptor (AR), Ar (gene 24208) (UniProt P15207); assay: NVS_NR_rAR: NovaScreen (NVS) Nuclear Receptor Binding Assay for rat Androgen Receptor (AR) (AID 2283366)
Procedure, shortened: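 Cell-free radioligand binding on extracts of prostate from testosterone-pretreated rats, read by filter-based scintillation counting 18 h after dosing. Loss of bound signal fitted positively versus DMSO; primary screen in duplicate at 25 uM, actives followed up in concentration series.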

[5] = CCTE_Deisenroth_AIME_96WELL_CTox_Active: Cytotoxicity Assessment (CTOX) in CCTE's 96-well Estrogen Receptor Transactivation Assay with AIME metabolic competence (metabolism positive), Deisenroth Lab (AID 2284028)
Procedure, shortened: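 Chemicals (0.002–200 uM) were first incubated 2 h with alginate-immobilized phenobarbital/beta-naphthoflavone-induced male rat liver S9; conditioned medium then went onto VM7Luc4E2 cells for 24 h, with viability read by protease-substrate fluorescence, fitted bidirectionally.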

[6] = CCTE_Deisenroth_AIME_96WELL_CTox_Inactive: Cytotoxicity Assessment (CTOX) in CCTE's 96-well Estrogen Receptor Transactivation Assay without AIME metabolic competence (metabolism negative), Deisenroth Lab (AID 2284029)
Procedure, shortened: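 Chemicals (10-point series, 0.002-200 uM) were incubated 2 h with alginate-water microspheres lacking S9. The conditioned medium was then transferred onto VM7Luc4E2 cells for 24 h. Viability was measured by protease-substrate cleavage to a fluorescent probe, with loss of signal fitted bidirectionally; n≥4 experimental replicates.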

[7] = target: Glucocorticoid receptor (Homo sapiens) (UniProt P04150); assay: NVS_NR_hGR: NovaScreen (NVS) Nuclear Receptor Binding Assay for human Glucocorticoid Receptor (GR) (AID 2283363);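 also: activity is loss of specific radioligand binding signal relative to DMSO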
Procedure, shortened: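 Cell-free radioligand displacement assay on extracted human GR, read 16 h after dosing by filter-based scintillation counting. Screened in duplicate at 25 uM, then concentration series for actives; loss of signal versus DMSO baseline.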

[8] = test system: IYD (gene 389434); assay: CCTE_GLTED_hIYD: CCTE's human Iodotyrosine Deiodinase (xIYD) Inhibition Assay, Great Lakes Toxicology and Ecology Division (GLTED) Lab (AID 2284317);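 also: cell-free human IYD enzyme made in baculovirus insect cells; iodide freed from monoiodotyrosine measured by cerium arsenite color change at 420 nm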
Procedure, shortened: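 First, recombinant human IYD (baculovirus-insect cells), MIT and chemical incubated 3 h. Next, iodide isolated on Dowex. Finally, Sandell-Kolthoff rate read at 420 nm, with platewise normalization to MNT and solvent controls.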

[9] = target: human Adenosine A2a Receptor (AdoRA2a), ADORA2A (gene 135) (UniProt P29274); assay: NVS_GPCR_hAdoRA2a: NovaScreen (NVS) G Protein-Coupled Receptor Assay for human Adenosine A2a Receptor (AdoRA2a) (AID 2283256)
Procedure, shortened: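 Cell-free radioligand binding on membranes from HEK293 expressing the receptor; competitive displacement read 1.5 h after dosing by filter-based scintillation counting. Primary screen in duplicate at 25 uM; actives followed in concentration series, with DMSO as baseline.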

[10] = target: Estrogen receptor (Homo sapiens) (UniProt P03372); assay: CCTE_Deisenroth_AIME_384WELL_LUC_Active: CCTE's 384-well Estrogen Receptor Transactivation Assay with AIME metabolic competence (ERTA luciferase; metabolism positive), Deisenroth Lab (AID 2284030)
Procedure, shortened: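 Chemicals (10-point, 0.002-200 uM) were first incubated 2 hours with alginate-immobilized induced male Sprague Dawley rat liver S9. The conditioned medium was then applied to VM7Luc4E2 cells for 24 hours, with ER luciferase induction read by luminescence relative to 17beta-estradiol.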

[11] = target: Estrogen receptor (Homo sapiens) (UniProt P03372); assay: CCTE_Deisenroth_AIME_384WELL_LUC_Inactive: CCTE's 384-well Estrogen Receptor Transactivation Assay without AIME metabolic competence (ERTA luciferase; metabolism negative), Deisenroth Lab (AID 2284038);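 also: VM7Luc4E2 breast cells given medium preincubated 2 h with S9-free microspheres; hits raise estrogen receptor luciferase signal so potencies reflect agonists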
Procedure, shortened: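 Chemicals (10-point series, 0.002 - 200 uM) were incubated 2 hours with alginate-water microsphere lids lacking S9, then the conditioned medium was transferred to VM7Luc4E2 breast cells for 24 hour. Luciferase induction was read by bioluminescence, fitted upward relative to 17beta-estradiol.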

[12] = target: Estrogen receptor (Homo sapiens) (UniProt P03372); assay: CCTE_Deisenroth_AIME_384WELL_LUC_Shift: CCTE's 384-well Estrogen Receptor Transactivation Assay with AIME metabolic competence data shift (ERTA luciferase; difference in metabolism positive and negative), Deisenroth Lab (AID 2284041; active = hit-call score of the fitted dose curve at least 0.9, where 1 is the maximum; inactive = score below 0.9;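 also: shift is response with S9 minus without S9 so positive means metabolism raised ER signal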)
Procedure, shortened: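 Chemicals (0.002–200 uM, 10 points) pre-incubated 2 h with alginate-encapsulated induced male Sprague Dawley rat liver S9 or S9-free, then medium applied 24 h to VM7Luc4E2 cells; luciferase. Endpoint is per-concentration difference, S9-positive minus negative.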

[13] = target: human CYP2C9, CYP2C9 (gene 1559) (UniProt P11712); assay: NVS_ADME_hCYP2C9: NovaScreen (NVS) CYP450-related Enzyme Activity (ADME) Assay for human CYP2C9 (AID 2283108)
Procedure, shortened: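 Recombinant human CYP2C9 expressed in SF9 cells, fluorogenic substrate, fluorescence read 0.75 h after dosing. Chemicals first run in duplicate at 10 uM, with actives followed in concentration series; loss of signal versus acetonitrile baseline.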

[14] = test system: DIO2 (gene 1734); assay: CCTE_GLTED_hDIO2: CCTE's human Deiodinase 2 (DIO2) Inhibition Assay, Great Lakes Toxicology and Ecology Division (GLTED) Lab (AID 2284050)
Procedure, shortened: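 In this cell-free test, chemicals are exposed to human deiodinase type 2 for 3 hours. Released iodide is determined spectrophotometrically via the Sandell-Kolthoff method, and signal loss relative to DMSO is fitted.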

[15] = CCTE_Padilla_ZF_144hpf_TERATOSCORE: (Legacy) CCTE's 144 Hour Post-fertilization zebrafish Assay Teratoscore, Padilla Lab (AID 2283679; active = hit-call score of the fitted dose curve at least 0.9, where 1 is the maximum; inactive = score below 0.9;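 also: zebrafish embryos with chorions exposed by immersion from 6-8 hpf to 5 dpf with daily renewal; teratogenicity score from eye scoring of death hatching and malformations at 144 hpf; higher score means more developmental defects relative to DMSO baseline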)
Procedure, shortened: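 Larvae scored by eye at 144 hpf for death, hatching and malformations after a day in clean Hanks'. Before that, daily-renewed exposure at 80 uM (0.4% DMSO, 26C) from roughly 6-8 hpf through 5 dpf, 4 embryos per chemical.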

[16] = target: THRB (gene 7068) (UniProt P10828); assay: TOX21_TRB_BLA_Antagonist_Followup_ratio: Tox21 Thyroid Hormone Receptor beta Antagonism Beta-lactamase (BLA) Follow-Up Assay, Ratio (AID 2283958)
Procedure, shortened: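 In this antagonist-mode follow-up, a stably integrated GAL4-TRβ LBD fusion drives a UAS-beta-lactamase reporter in HEK293T cells. Loss of ratio signal relative to DMSO after 18 h treatment indicates activity; parallel CellTiter-Glo flags cytotoxicity.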

[17] = TOX21_TRB_BLA_Antagonist_Followup_viability: Viability Assessment in the Tox21 Thyroid Hormone Receptor beta Antagonism Beta-lactamase (BLA) Follow-Up Assay (AID 2283961)
Procedure, shortened: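 HEK293T cells with GAL4-human TRβ LBD and UAS-bla reporter, 3,000 cells/well in 2% charcoal-stripped FBS medium; 11-point concentrations in triplicate, 18 h at 37C. Viability from ATP by CellTiter-Glo luminescence, 30 min RT, same plates.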

[18] = target: THRB (gene 7068) (UniProt P10828); assay: TOX21_TRB_COA_Antagonist_Followup_ratio: Tox21 Thyroid Hormone Receptor beta Antagonism through Coactivator Recruitment Follow-Up Assay, Ratio (AID 2283967)
Procedure, shortened: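 Cell-free TR-FRET: GST-TRb LBD (5.0 nM) with fluorescein-SRC-2 peptide (200 nM) and Tb anti-GST antibody (2 nM), 0.10% BSA. 520:495 nm emission ratio normalized to DMSO (0%) and T3 (100%).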

[19] = target: Retinoic acid receptor RXR-alpha (Homo sapiens) (UniProt P19793); assay: TOX21_TR_RXR_BLA_Antagonist_Followup_ratio: Tox21 Thyroid Hormone Receptor beta Retinoid X Receptor alpha (RXRa) Antagonism Beta-lactamase (BLA) Follow-Up Assay, Ratio (AID 2283972)
Procedure, shortened: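 RXRa-UAS-bla HEK293T cells, 2,500/well in phenol red-free DMEM with 2% charcoal-stripped FBS, 5 h attachment, then compounds (11 concentrations, triplicate) for 16 h at 37C; FRET-B/GCCF4-AM substrate 2 h RT; 460:530 nm ratio, loss of signal vs DMSO.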

[20] = TOX21_TR_RXR_BLA_Antagonist_Followup_viability: Viability Assessment in the Tox21 Thyroid Hormone Receptor beta Retinoid X Receptor alpha (RXRa) Antagonism Beta-lactamase (BLA) Follow-Up Assay (AID 2283979)
Procedure, shortened: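 RXRa-bla HEK293T cells (2,500/well, phenol red-free DMEM, 2% charcoal-stripped FBS) were attached 5 h, then exposed to compounds at 11 concentrations in triplicate for 16 h at 37C. Viability measured by CellTiter-Glo ATP luminescence, bidirectional fitting versus DMSO.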

Sequence of Estrogen receptor (Homo sapiens) (P03372 whole entry, looked up): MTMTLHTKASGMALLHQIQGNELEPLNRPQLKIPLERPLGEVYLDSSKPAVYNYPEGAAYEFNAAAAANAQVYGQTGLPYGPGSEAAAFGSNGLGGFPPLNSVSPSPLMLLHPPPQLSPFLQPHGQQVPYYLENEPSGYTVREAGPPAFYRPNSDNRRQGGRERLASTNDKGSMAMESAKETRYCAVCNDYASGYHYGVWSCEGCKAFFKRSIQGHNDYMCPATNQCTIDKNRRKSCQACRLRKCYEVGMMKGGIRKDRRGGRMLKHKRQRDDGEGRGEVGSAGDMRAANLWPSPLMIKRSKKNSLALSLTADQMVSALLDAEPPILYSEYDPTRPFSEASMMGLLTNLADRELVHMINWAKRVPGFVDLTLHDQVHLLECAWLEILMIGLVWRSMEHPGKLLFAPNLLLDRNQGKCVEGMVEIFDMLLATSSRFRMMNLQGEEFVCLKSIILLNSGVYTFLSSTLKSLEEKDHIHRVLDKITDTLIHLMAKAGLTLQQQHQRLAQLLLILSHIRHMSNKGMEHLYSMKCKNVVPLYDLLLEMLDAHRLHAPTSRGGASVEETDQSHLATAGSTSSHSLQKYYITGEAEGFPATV
Sequence of human Thyroid hormone Receptor beta (TRb), THRB (gene 7068) (P10828 whole entry, looked up, the tested form may be a part): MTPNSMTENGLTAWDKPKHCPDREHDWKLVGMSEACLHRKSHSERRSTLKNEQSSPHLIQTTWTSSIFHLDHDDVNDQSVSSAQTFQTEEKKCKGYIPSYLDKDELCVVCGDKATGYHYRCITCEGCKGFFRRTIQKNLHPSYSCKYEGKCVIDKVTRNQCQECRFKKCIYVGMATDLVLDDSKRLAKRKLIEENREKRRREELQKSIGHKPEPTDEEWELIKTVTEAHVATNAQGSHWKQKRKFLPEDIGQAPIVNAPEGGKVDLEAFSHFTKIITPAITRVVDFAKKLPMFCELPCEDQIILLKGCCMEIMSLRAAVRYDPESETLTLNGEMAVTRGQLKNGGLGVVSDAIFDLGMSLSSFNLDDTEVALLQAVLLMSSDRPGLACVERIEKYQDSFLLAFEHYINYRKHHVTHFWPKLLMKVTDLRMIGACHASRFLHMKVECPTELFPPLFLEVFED
Sequence of THRB (gene 7068) (P10828 whole entry, looked up, the tested form may be a part): as above
Sequence of Retinoic acid receptor RXR-alpha (Homo sapiens) (P19793 whole entry, looked up): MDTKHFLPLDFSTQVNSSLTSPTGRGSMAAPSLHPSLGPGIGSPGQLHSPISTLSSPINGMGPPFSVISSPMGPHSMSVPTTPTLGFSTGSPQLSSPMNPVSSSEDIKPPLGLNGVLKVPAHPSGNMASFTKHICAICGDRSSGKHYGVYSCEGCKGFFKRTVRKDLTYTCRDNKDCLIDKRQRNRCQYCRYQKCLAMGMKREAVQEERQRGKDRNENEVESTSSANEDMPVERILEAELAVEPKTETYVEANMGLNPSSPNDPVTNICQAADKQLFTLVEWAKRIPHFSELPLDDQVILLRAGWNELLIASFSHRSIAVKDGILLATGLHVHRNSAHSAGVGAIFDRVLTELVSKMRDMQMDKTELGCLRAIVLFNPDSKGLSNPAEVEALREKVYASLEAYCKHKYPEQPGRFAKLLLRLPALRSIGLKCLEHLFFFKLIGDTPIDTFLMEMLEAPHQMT
Sequence of Glucocorticoid receptor (Homo sapiens) (P04150 whole entry, looked up): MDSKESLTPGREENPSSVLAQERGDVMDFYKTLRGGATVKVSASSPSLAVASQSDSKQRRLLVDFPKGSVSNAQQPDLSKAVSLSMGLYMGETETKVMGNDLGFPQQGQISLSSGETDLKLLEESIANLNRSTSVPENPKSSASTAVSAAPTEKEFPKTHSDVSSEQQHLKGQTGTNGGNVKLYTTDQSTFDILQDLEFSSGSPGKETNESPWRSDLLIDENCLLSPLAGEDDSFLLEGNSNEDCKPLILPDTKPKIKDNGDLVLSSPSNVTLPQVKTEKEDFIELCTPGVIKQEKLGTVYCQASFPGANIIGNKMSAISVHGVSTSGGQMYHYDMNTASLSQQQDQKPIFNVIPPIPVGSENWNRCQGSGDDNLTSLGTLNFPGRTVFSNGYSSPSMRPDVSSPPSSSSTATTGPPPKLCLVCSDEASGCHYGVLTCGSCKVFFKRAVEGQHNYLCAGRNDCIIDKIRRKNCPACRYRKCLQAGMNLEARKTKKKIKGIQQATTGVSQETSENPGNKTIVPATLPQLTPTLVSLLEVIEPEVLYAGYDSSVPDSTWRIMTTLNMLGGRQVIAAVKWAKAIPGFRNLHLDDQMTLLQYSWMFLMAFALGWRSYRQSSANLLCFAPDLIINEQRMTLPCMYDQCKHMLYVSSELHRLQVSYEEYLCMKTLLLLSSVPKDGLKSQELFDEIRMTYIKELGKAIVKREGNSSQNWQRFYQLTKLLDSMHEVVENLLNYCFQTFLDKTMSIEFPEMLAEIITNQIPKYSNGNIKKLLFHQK
Sequence of rat Androgen Receptor (AR), Ar (gene 24208) (P15207 whole entry, looked up): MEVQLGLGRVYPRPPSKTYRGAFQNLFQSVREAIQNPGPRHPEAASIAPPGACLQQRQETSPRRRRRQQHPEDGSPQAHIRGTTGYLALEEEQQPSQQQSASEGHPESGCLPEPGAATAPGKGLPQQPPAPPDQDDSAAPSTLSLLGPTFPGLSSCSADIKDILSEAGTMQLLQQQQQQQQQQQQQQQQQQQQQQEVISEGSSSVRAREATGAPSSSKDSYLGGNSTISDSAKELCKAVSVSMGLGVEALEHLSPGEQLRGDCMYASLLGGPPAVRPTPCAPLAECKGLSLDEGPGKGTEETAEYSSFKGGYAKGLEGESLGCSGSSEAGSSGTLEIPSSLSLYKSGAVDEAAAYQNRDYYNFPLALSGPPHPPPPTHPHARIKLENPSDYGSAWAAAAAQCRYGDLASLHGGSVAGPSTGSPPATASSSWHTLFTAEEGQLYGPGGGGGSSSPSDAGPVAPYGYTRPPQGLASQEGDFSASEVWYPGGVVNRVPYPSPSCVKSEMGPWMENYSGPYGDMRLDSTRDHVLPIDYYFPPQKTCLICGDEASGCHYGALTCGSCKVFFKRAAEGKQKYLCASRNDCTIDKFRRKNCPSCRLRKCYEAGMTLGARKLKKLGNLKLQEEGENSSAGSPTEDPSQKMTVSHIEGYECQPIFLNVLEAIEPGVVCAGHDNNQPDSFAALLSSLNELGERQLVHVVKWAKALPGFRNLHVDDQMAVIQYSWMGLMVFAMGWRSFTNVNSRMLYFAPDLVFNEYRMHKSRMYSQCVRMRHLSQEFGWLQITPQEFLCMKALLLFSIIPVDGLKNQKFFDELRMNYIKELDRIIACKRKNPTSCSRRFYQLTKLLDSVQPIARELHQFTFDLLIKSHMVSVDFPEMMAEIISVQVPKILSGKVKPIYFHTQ
Sequence of frog Thyroid hormone Receptor alpha (TRa), thra-a (gene 397942) (P15204 whole entry, looked up, the tested form may be a part): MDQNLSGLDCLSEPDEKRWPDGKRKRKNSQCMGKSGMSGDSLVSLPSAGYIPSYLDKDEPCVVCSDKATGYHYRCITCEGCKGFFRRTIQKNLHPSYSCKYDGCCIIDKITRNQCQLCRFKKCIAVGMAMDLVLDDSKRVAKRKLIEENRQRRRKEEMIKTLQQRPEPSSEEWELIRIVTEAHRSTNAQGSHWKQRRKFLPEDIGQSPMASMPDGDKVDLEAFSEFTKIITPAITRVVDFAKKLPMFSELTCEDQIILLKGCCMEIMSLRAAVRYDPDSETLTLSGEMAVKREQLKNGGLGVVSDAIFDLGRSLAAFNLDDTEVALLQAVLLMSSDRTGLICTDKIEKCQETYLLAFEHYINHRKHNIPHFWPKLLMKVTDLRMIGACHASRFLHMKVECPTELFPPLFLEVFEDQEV
Sequence of human Vascular Endothelial Growth Factor Receptor 1 (VEGFR1), FLT1 (gene 2321) (P17948 whole entry, looked up): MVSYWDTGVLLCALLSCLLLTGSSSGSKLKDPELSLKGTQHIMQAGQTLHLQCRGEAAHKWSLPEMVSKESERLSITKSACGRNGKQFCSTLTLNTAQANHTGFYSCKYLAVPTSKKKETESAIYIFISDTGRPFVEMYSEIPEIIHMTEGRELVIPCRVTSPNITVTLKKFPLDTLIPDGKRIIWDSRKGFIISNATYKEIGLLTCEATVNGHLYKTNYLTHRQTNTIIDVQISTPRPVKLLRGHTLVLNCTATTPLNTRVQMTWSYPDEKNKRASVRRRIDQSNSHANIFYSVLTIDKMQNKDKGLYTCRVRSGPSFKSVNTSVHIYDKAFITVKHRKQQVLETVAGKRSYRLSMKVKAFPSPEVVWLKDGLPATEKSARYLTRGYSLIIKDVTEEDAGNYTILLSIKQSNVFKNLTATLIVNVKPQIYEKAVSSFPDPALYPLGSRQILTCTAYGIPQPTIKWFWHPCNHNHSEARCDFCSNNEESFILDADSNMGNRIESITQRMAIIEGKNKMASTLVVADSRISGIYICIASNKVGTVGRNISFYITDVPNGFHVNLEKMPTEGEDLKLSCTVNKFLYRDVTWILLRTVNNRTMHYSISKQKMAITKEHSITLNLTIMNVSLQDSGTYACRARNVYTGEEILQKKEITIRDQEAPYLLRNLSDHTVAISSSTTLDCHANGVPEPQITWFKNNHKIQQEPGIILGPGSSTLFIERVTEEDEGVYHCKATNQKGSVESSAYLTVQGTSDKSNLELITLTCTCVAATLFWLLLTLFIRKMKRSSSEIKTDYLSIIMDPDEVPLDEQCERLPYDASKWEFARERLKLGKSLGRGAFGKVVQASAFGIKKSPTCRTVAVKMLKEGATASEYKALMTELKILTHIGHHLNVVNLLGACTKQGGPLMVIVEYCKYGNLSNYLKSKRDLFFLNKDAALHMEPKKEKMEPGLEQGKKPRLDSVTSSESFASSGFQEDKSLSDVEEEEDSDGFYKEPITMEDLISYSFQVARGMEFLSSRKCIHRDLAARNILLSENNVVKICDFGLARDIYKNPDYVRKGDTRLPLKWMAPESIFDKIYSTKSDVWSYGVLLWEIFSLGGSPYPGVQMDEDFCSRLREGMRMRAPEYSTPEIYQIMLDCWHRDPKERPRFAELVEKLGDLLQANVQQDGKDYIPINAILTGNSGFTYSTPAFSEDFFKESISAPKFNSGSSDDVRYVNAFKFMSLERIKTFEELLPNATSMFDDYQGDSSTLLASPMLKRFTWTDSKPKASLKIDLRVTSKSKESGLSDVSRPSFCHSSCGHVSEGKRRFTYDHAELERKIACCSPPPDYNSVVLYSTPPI

With `Cc1cc(O)cc(C)c1Cl` the outcome [1] was “inactive” and the outcome [2] was “inactive”.
With `CC(=O)CCc1ccccc1` the outcome [3] was “inactive”.
For `Cc1cc(-n2nc3ccc(Cl)cc3n2)c(O)c(C(C)(C)C)c1`, the outcome [4] was “inactive”, the outcome [5] was “inactive” and the outcome [6] was “inactive”.
With `CCCCC(CC)COC(=O)CS` (stereo not given) the AC50 [7] was 25000 nM (active).
In the case of `Cc1cc2nc3c(=O)[nH]c(=O)nc-3n(C[C@H](O)[C@H](O)[C@H](O)CO)c2cc1C`, the AC50 [8] was 94200 nM (active).
With `CCC(C)(CCC(C)C)C(=O)O` (stereo not given) the outcome [9] was “inactive”.
In the case of `CCCCCCC1CCC(=O)O1` (stereo not given), the AC50 [10] was 0.244 nM (active), the AC50 [11] was 1.29 nM (active) and the AC50 [12] was 0.196 nM (active).
In the case of `Sc1nc2ccccc2s1`, the AC50 [13] was 1900 nM (active) and the outcome [14] was “inactive”.
In the case of `CC(C)n1c(/C=C/[C@@H](O)C[C@@H](O)CC(=O)O)c(-c2ccc(F)cc2)c2ccccc21`, the AC50 [15] was 447 nM (active) and 111 nM (active), the outcome [16] was “inactive” and the outcome [17] was “inactive”. For the same compound, the outcome [18] was “inactive”, the outcome [19] was “inactive” and the outcome [20] was “inactive”.
